From the supplement of paper PMC4206461
Unmarked numbers belong to inactive results.

Assays:
[1] = tested on: Pseudomonas aeruginosa PA14 dppA1-A5 penta mutant + pBBR5.DppA1 (PA14_58350); test: respiration area under curve with compound as sole nitrogen source, 24 h (OmniLog AUC (arbitrary units)); higher = more respiration / better utilisation as nitrogen source, active = 2000 or more
Procedure: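 Biolog Phenotype MicroArray plates PM6-PM8: each di/tripeptide is the sole nitrogen source. Tetrazolium reduction was read in the OmniLog for 24 h at 37°C and summarised as area under the respiration curve (arbitrary units). Values below 2000 count as no respiration. Strain is the SBP penta mutant complemented with DppA1 on a plasmid under its native promoter. Lys/His/Cys peptides are excluded.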

[2] = tested on: Pseudomonas aeruginosa PA14 dppBCDF deletion mutant; test: respiration area under curve with compound as sole nitrogen source, 24 h (OmniLog AUC (arbitrary units)); higher = more respiration / better utilisation as nitrogen source, active = 2000 or more; extreme values may be limits of the assay
Procedure: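 Biolog Phenotype MicroArray plates PM6-PM8: each di/tripeptide is the sole nitrogen source. Tetrazolium reduction was read in the OmniLog every 15 min for 24 h at 37°C and summarised as area under the respiration curve (arbitrary units). Values below 2000 count as no respiration. Strain is the dipeptide ABC transporter deletion mutant.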

[3] = tested on: Pseudomonas aeruginosa PA14 wild type; test: respiration area under curve with compound as sole nitrogen source, 24 h (OmniLog AUC (arbitrary units)); higher = more respiration / better utilisation as nitrogen source, active = 2000 or more
Procedure: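 Biolog Phenotype MicroArray plates PM6-PM8: each di/tripeptide is the sole nitrogen source (IF-0 medium with succinate/ferric citrate and dye mix A). Tetrazolium reduction was read in the OmniLog every 15 min for 24 h at 37°C and summarised as area under the respiration curve (arbitrary units). The paper counts values below 2000 as no respiration and above 8000 as solid respiration. Replicate datasets are averaged.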

Structure (SMILES)	respiration area under curve [1]	respiration area under curve [2]	respiration area under curve [3]
N[C@@H](Cc1c[nH]c2ccccc12)C(=O)NCC(=O)O (plate: PM7)	1010	6.75	–
CSCC[C@H](N)C(=O)N[C@H](C(=O)O)[C@@H](C)O (plate: PM8)	1950	211	4350 (active)
CC(C)[C@H](N)C(=O)N[C@@H](CC(=O)O)C(=O)O (plate: PM7)	6440 (active)	18	–
CSCC[C@H](NC(=O)[C@@H](N)CO)C(=O)O (plate: PM7)	–	88.8	4420 (active)
CC[C@H](C)[C@H](N)C(=O)N[C@@H](Cc1ccccc1)C(=O)O (plate: PM6)	1500	52.2	2830 (active)
C[C@@H](O)[C@H](N)C(=O)N[C@@H](CCC(=O)O)C(=O)O (plate: PM7)	5630 (active)	34.2	7240 (active)
NC(CO)C(=O)NC(CCC(=O)O)C(=O)O (centres undefined) (plate: PM8)	3950 (active)	0	5470 (active)
CC(C)C[C@H](NC(=O)[C@@H](C)N)C(=O)O (plate: PM8)	286	0	–
C[C@H](O)[C@@H](NC(=O)CN)C(=O)O (plate: PM8)	0	0	–
CC(C)[C@H](N)C(=O)N[C@@H](CC(N)=O)C(=O)O (plate: PM7)	10400 (active)	5280 (active)	12300 (active)
NCC(=O)N[C@@H](CC(N)=O)C(=O)O (plate: PM8)	–	13800 (active)	14700 (active)
NC(=O)CC[C@H](NC(=O)[C@@H]1CCCN1)C(=O)O (plate: PM7)	9270 (active)	1860	9790 (active)
CC(C)[C@H](NC(=O)CN)C(=O)O (plate: PM6)	1820	124	4270 (active)
O=C(O)[C@@H]1CCCN1C(=O)[C@@H]1CCCN1 (plate: PM7)	8180 (active)	0	–
C[C@H](N)C(=O)N[C@@H](CO)C(=O)O (plate: PM6)	8180 (active)	6740 (active)	–
C[C@H](NC(=O)[C@@H](N)[C@@H](C)O)C(=O)O (plate: PM7)	8470 (active)	3130 (active)	–
CC(C)[C@H](NC(=O)[C@@H](N)CCCN=C(N)N)C(=O)O (plate: PM6)	7530 (active)	7970 (active)	8950 (active)
CC[C@H](C)[C@H](N)C(=O)N[C@@H](Cc1c[nH]c2ccccc12)C(=O)O (plate: PM6)	287	76.8	1090
N[C@@H](Cc1c[nH]c2ccccc12)C(=O)N[C@@H](Cc1ccc(O)cc1)C(=O)O (plate: PM7)	292	236	1070
N[C@@H](CO)C(=O)N[C@@H](CO)C(=O)O (plate: PM7)	6490 (active)	988	–

Structure (SMILES)	respiration area under curve [1]	respiration area under curve [2]	respiration area under curve [3]
CC[C@H](C)[C@H](NC(=O)[C@@H]1CCCN1)C(=O)O (plate: PM8)	4410 (active)	1	–
NCC(=O)N[C@@H](Cc1c[nH]c2ccccc12)C(=O)O (plate: PM6)	–	0	755
O=C(O)[C@H](Cc1ccc(O)cc1)NC(=O)[C@@H]1CCCN1 (plate: PM7)	11800 (active)	8430 (active)	12200 (active)
NCC(=O)N[C@@H](CO)C(=O)O (plate: PM6)	6080 (active)	2360 (active)	–
N[C@@H](CCC(=O)O)C(=O)N[C@@H](CCC(=O)O)C(=O)O (plate: PM6)	–	0	248
N[C@@H](Cc1ccccc1)C(=O)N[C@@H](CCC(=O)O)C(=O)O (plate: PM8)	2880 (active)	–	–
N[C@@H](CC(=O)O)C(=O)N[C@@H](Cc1c[nH]c2ccccc12)C(=O)O (plate: PM6)	–	1260	2310 (active)
C[C@H](N)C(=O)N[C@@H](CC(=O)O)C(=O)O (plate: PM8)	9070 (active)	–	–
N[C@@H](Cc1ccccc1)C(=O)N[C@@H](Cc1ccc(O)cc1)C(=O)O (plate: PM8)	–	881	2350 (active)
NC(N)=NCCC[C@H](N)C(=O)N[C@@H](Cc1c[nH]c2ccccc12)C(=O)O (plate: PM6)	–	7640 (active)	8730 (active)
C[C@@H](O)[C@H](N)C(=O)N[C@@H](CCC(N)=O)C(=O)O (plate: PM8)	–	454	12100 (active)
CCC(C)C(N)C(=O)NC(CC(N)=O)C(=O)O (centres undefined) (plate: PM8)	7760 (active)	–	–
NC(=O)CC[C@H](NC(=O)[C@@H](N)CCC(N)=O)C(=O)O (plate: PM6)	–	4130 (active)	8430 (active)
CC[C@H](C)[C@H](NC(=O)[C@@H](N)Cc1ccccc1)C(=O)O (plate: PM7)	7890 (active)	–	–
CC(C)[C@H](N)C(=O)N[C@@H](C)C(=O)O (plate: PM8)	–	207	6590 (active)
CC(C)C(N)C(=O)NC(CO)C(=O)O (centres undefined) (plate: PM8)	–	844	9530 (active)
C[C@@H](N)C(=O)NCC(=O)O (plate: PM8)	5420 (active)	–	–
C[C@H](N)C(=O)N[C@@H](CCC(N)=O)C(=O)O (plate: PM8)	10400 (active)	–	–
C[C@H](NC(=O)[C@@H](N)CCCN=C(N)N)C(=O)O (plate: PM6)	8610 (active)	–	–
O=C(O)CNC(=O)[C@@H]1CCCN1 (plate: PM7)	–	217	10100 (active)

Structure (SMILES)	respiration area under curve [1]	respiration area under curve [2]	respiration area under curve [3]
C[C@H](N)C(=O)N[C@@H](Cc1ccccc1)C(=O)O (plate: PM6)	–	5070 (active)	7710 (active)
CC[C@H](C)[C@H](N)C(=O)N[C@@H](CCC(N)=O)C(=O)O (plate: PM6)	5000 (active)	–	–
N[C@@H](CO)C(=O)N[C@@H](CC(=O)O)C(=O)O (plate: PM8)	–	0	4090 (active)
N[C@@H](Cc1ccccc1)C(=O)NCC(=O)NCC(=O)O (plate: PM8)	–	1300	8700 (active)
NC(=O)CC[C@H](NC(=O)[C@@H](N)CO)C(=O)O (plate: PM8)	7790 (active)	–	–
NCC(=O)N[C@@H](Cc1ccccc1)C(=O)O (plate: PM6)	–	350	2760 (active)
N[C@@H](CO)C(=O)NCC(=O)O (plate: PM7)	–	1360	8430 (active)
NCC(=O)N[C@@H](Cc1ccccc1)C(=O)N[C@@H](Cc1ccccc1)C(=O)O (plate: PM8)	–	1840	8980 (active)
N[C@@H](CO)C(=O)N[C@@H](Cc1ccccc1)C(=O)O (plate: PM7)	–	968	7090 (active)
CC(C)C[C@H](NC(=O)[C@@H](N)CCCN=C(N)N)C(=O)O (plate: PM6)	–	8090 (active)	9430 (active)
C[C@H](N)C(=O)N[C@@H](C)C(=O)O (plate: PM6)	–	6250 (active)	8430 (active)
C[C@H](N)C(=O)N[C@@H](CC(N)=O)C(=O)O (plate: PM6)	7840 (active)	–	–
CC(C)C[C@@H](N)C(=O)N[C@@H](Cc1ccc(O)cc1)C(=O)O (plate: PM8)	–	0	36.8
C[C@H](N)C(=O)N[C@H](C(=O)O)[C@@H](C)O (plate: PM6)	4830 (active)	–	–
C[C@H](NC(=O)[C@@H](N)Cc1c[nH]c2ccccc12)C(=O)O (plate: PM7)	2360 (active)	–	–
C[C@@H](O)[C@H](N)C(=O)N[C@@H](Cc1ccccc1)C(=O)O (plate: PM8)	–	274	8640 (active)
NC(Cc1c[nH]c2ccccc12)C(=O)NC(Cc1ccccc1)C(=O)O (centres undefined) (plate: PM7)	–	14.8	547
NC(=O)C[C@H](NC(=O)[C@@H]1CCCN1)C(=O)O (plate: PM8)	–	5910 (active)	12900 (active)
CC(C)[C@H](N)C(=O)NCC(=O)O (plate: PM7)	–	47.8	9460 (active)
CC(C)[C@H](N)C(=O)N[C@@H](Cc1ccc(O)cc1)C(=O)N[C@H](C(=O)O)C(C)C (plate: PM8)	–	5710 (active)	8370 (active)
